Results taken from PubChem BioAssay AID651800 (The Scripps Research Institute Molecular Screening Center, 2012).
In all, about 360,000 compounds went through this assay and about 1,300 (0.36%) were called active. Rule as the data show it: active = inhibition above about 19%; inactive = the rest. This excerpt belongs to a sample that is enriched for actives.

test system: T-cell receptor (TCR); assay: inhibitors of human TCR-CD3 interaction, primary screen, biochemical, fluorescence, TAMRA-labeled TCR probe (AID 651800); conditions: at 9.4 µM, hits give high values;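 also: recombinant mutant TCR 2C K166C tagged with TAMRA read by polarization; 0% = receptor in buffer alone and 100% = receptor with positive control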

SMILES	inhibition
O=C(Nc1cccc(-c2nc3ccccc3[nH]2)c1)c1ccc(C(=O)Nc2cccc(-c3nc4ccccc4[nH]3)c2)cc1	26.7% (active)
Cc1ccc(NC(=O)N2c3ccccc3SC2c2ccco2)c(C)c1 (stereo unspecified)	1.82% (inactive)
COc1ccccc1N(CC(=O)Nc1c(C)n(C)n(-c2ccccc2)c1=O)S(=O)(=O)c1ccccc1	3.09% (inactive)
CN1CCCCC(NC(=O)C(C)(C)C)C1=O (stereo unspecified)	-0.73% (inactive)
COc1ccccc1C(=O)Nn1cnnc1	-2.57% (inactive)
O=C(N/N=C/c1ccco1)c1ccc(C(=O)N/N=C/c2ccco2)o1	21.8% (active)
COc1cccc(CNC(=O)[C@H]2CCCN2C(=O)[C@H]2CCCN2C(=O)c2ccc(F)cc2)c1	5.75% (inactive)
CCOC(=O)C(C)n1nc(-c2ccccc2)c2ccccc2c1=O (stereo unspecified)	1.19% (inactive)
NCCN1CCN2C(=O)CN(C(=O)c3ccccc3)CC12 (stereo unspecified)	-1.77% (inactive)
Cc1ccc(CNC(=O)COc2ccc3c(c2)CCC3)cc1	1.31% (inactive)
O=c1c2ccccc2c(-c2ccccc2)nn1-c1ccccn1	26.3% (active)
O=S1(=O)c2c(cccc2N2CCCCC2)O[C@H](COCc2ccccc2)CN1C1CC1	2.48% (inactive)
CCOc1[nH]n(-c2ccc(Cl)cc2)c(=O)c1C=Nc1ccc(O)cc1	28% (active)
NNC(=O)c1oc2nc(-c3ccccc3)cc(-c3ccco3)c2c1N	16.2% (inactive)
COC(=O)C1=C(C)N(Cc2cccc(C(F)(F)F)c2)C(=NCc2ccccc2)NC1c1ccccc1C(F)(F)F (stereo unspecified)	2.13% (inactive)
CC(C)(C)C(=O)Nc1ccc(C(=O)N/N=C/c2ccccc2OC(=O)c2ccc(Cl)cc2Cl)cc1	33.2% (active)
Nc1nc2c(ncn2[C@@H]2O[C@H](C(=O)N[C@@H](Cc3ccccc3)C(=O)NCc3ccccc3)[C@@H](O)[C@H]2O)c(=O)[nH]1	-1.96% (inactive)
C=CC1=C(C(=O)O)N2C(=O)[C@@H](NC(=O)/C(=N\OCC(=O)O)c3csc(N)n3)[C@H]2SC1	4.98% (inactive)
CCN1C(=O)N[C@@H]2C[C@H](C(=O)N3CCCC3)[C@H](C)[C@H](c3ccccc3)C[C@@H]21	2.71% (inactive)
CN(C(=O)COC(=O)c1cc(-c2ccco2)nc2ccccc12)C1CCS(=O)(=O)C1 (stereo unspecified)	30.6% (active)
C[C@H](O)[C@@H]1C(=O)N2CCc3c([nH]c4c(-c5ccc6c(c5)OCO6)cccc34)[C@@H]2C[C@@H]1N(C)C(=O)c1ccco1	-0.59% (inactive)
CC(C)(C)c1ccc(S(=O)(=O)NCC2CCN(C(=O)C(=O)c3cc4ccccc4o3)CC2)cc1	-7.28% (inactive)
CN1c2ccc(C=O)c3c(C=O)ccc(c23)N(C)C1(C)C	35% (active)
COCCCNC(=S)NNC(=O)C(O)(c1ccccc1)c1ccccc1	24.9% (active)
C[C@H]1CN([C@@H](C)CO)C(=O)CCCn2nncc2CO[C@@H]1CN(C)C(=O)Nc1ccc(N2CCN(C)CC2)cc1	3.36% (inactive)
CC(C)(C)n1nc(C2CC2)c(Br)c1NC(=O)c1ccccc1F	-0.36% (inactive)

SMILES	inhibition
Cc1cc(NCCc2c[nH]c3ccccc23)ccc1Oc1cccnc1	-1.7% (inactive)
CN[C@H]1C[C@H]2c3[nH]c4c(-c5ccccc5)cccc4c3CCN2C(=O)[C@H]1[C@H](C)O	2.21% (inactive)
CC(=NNC(N)=O)c1ccc(Cl)c(-n2cccc2)c1	-1.93% (inactive)
COCCNC(=O)Nc1ccc2nc(-c3ccco3)c(-c3ccco3)nc2c1	48% (active)
COc1ccc(C2(CNC(=O)Cc3ccc(OC)c(OC)c3)CCCC2)cc1	8.2% (inactive)
CC1CCN(c2ccc(S(=O)(=O)Nc3cc(C(=O)O)cc(C(=O)O)c3)cc2[N+](=O)[O-])CC1	2.91% (inactive)
COc1ccc(NC(=O)N(C)C[C@@H]2OCCCC[C@@H](C)Oc3ccc(NC(=O)NC4CCCCC4)cc3C(=O)N([C@H](C)CO)C[C@@H]2C)cc1	4.84% (inactive)
N#Cc1cccc(C(=O)NCC2CCN(C(=O)C(=O)c3cc4ccccc4o3)CC2)c1	0.99% (inactive)
COC(=O)Cc1nnn2c1[C@H](C)[C@@H](OC)c1cc(Br)ccc1-2	-3.71% (inactive)
O=C(N[C@H](C(=O)N1CCC[C@H]1C(=O)NCCc1ccccc1Cl)c1ccccc1)c1ccccc1	7.43% (inactive)
Oc1ccc(/C=N/N(Cc2ccccc2)c2ccccc2)cc1	7.05% (inactive)
CC(C)CC1NC(=O)c2cc(Cl)ccc2-n2c1nc1ccccc1c2=O (stereo unspecified)	3.77% (inactive)
CC(C)CNc1cccc2c1S(=O)(=O)N[C@H](C)CO2	0.56% (inactive)
Brc1ccc(COCCc2cn(Cc3ccccc3)c3ccccc23)cc1	-0.9% (inactive)
CN(C)C(=O)N1CCN(C(=O)[C@@H](Cc2ccccc2)NC(=O)[C@H]2O[C@@H](n3ccc(N)nc3=O)[C@H](O)[C@@H]2O)CC1	-1.88% (inactive)
Cc1ccc(N)cc1CN1CCN(c2ncc(Cc3ccccc3)cn2)CC1	3.41% (inactive)
O=C(Nn1c(SCc2ccc([N+](=O)[O-])cc2)nc2ccccc2c1=O)c1ccc(F)cc1	4.61% (inactive)
C/C=C/C=C/C(=O)O	27.1% (active)
Cc1cccc(NS(=O)(=O)c2cccc(C(=O)NNC(=O)c3ccccc3O)c2)c1	16.2% (inactive)
COc1cccc(CNC(=O)[C@H]2CCCN2C(=O)[C@H]2CCCN2C(=O)c2cc(F)cc(F)c2)c1	-6.91% (inactive)
N#Cc1ccc(OCCCN2CCC(C(O)(c3ccccc3)c3ccccc3)CC2)c(F)c1	-1.37% (inactive)
COc1ccc(NS(=O)(=O)c2cc(NC(=O)/C=C/c3cc(OC)c(OC)c(OC)c3)ccc2N2CCCCC2)cc1	22.8% (active)
COc1ccc(SSc2ccc(OC)cc2C(=O)O)c(C(=O)O)c1	5.64% (inactive)
CC(C)CNc1cccc2c1S(=O)(=O)N[C@H](CC(C)C)CO2	-1.27% (inactive)
COc1cc(OC)cc(C(=O)N[C@H](C(=O)Nc2nc3ccccc3[nH]2)C(C)C)c1	-1.15% (inactive)
